Our source for the growth values is PubChem BioAssay (NCI).

The panel holds about 83,000 compounds, 20% with a hit somewhere; the sample as a whole holds those more often.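 Cells were grown in 96-well plates and exposed to the test compound at a single concentration for 48 hours; results are reported as percent growth, with values below 10 considered active.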 A number with no mark means an inactive call. Activity calls are given as the source filed them.

The assay has as its system SR leukemia. Kind of assay: NCI-60 one-dose screen, 48 h (100 = growth as untreated, 0 = no growth, -100 = all killed). The conditions noted are these: 10 µM.
On to `C#CCNC(=O)CCC(=O)OC[C@]12CC[C@@H](C(=C)C)[C@@H]1C1CC[C@@H]3[C@@]4(C)CCCNC(C)(C)[C@@H]4CC[C@@]3(C)[C@]1(C)CC2` (stereo not given in full), for which the growth is -7.1% (active).

`Cc1ccc(-c2nc(Nc3ccc(S(N)(=O)=O)cc3)c3ccccc3n2)cc1`: the growth is 14.6%.

`N#Cc1ccc(-c2nn(-c3ccc(C(=O)O)cc3)cc2CNc2cccc(Br)c2)cc1`: the growth was 40.2%.

Turning to `Cc1noc2c(Cc3ccc([N+](=O)[O-])cc3)nn(CC(=O)N/N=C/c3ccc(Br)cc3)c(=O)c12`, the growth is 97.6%.

As for `Cc1ccc(/C=C/C(=O)c2ccc(NC(=O)CSc3nnc(-c4c[nH]c5ccccc45)n3-c3ccccc3)cc2)c(C)c1`, the growth is 41.6%.

Take `O=C1c2ccccc2C(=O)c2c1c(C(=O)c1ccc(Cl)cc1)n1c2ccc2c3ccccc3ccc21`: the growth is 104%.

Consider `COc1ccc(C(=O)Nc2sc3c(c2C#N)CCC(=O)C3)cc1C(F)(F)F`, for which the growth was 0.622% (active).

Consider `COc1ccc(C2NC(=S)NC(C)=C2C(=O)OC(C)C)cc1OC` (stereo not given), for which the growth was 101%.

For the compound `COc1ccc(OC)c(/C=N/NC(=O)c2ccc3nc(-c4ccc(Cl)cc4)[nH]c3c2)c1`, the growth is 68.6%.

For the compound `Nc1nc(Nc2ccc(Cl)cc2)n(Cc2cccc(Br)c2)n1`, the growth is 10.4%.

Regarding `O=C(CSc1nnc(-c2ccc3nc(-c4ccc(Cl)cc4)[nH]c3c2)o1)Nc1ccc(Br)cc1`, the growth is 3.26% (active).

In the case of `COc1cc2c(cc1OC)CN(CCCCOc1cc(O)c3c(=O)cc(-c4ccccc4)oc3c1)CC2`, the growth was -13.8% (active).

With `O=C(CSc1nnc(-c2c[nH]c3ccccc23)n1-c1ccccc1)c1ccc(Br)cc1`, the growth was 90.8%.

For the compound `Cc1ccc(/C=C/C(=O)c2ccc(NC(=O)CSc3nnc(-c4c[nH]c5ccccc45)n3-c3ccccc3)cc2)cc1`, the growth was 72.4%.

Turning to `CC1=C(c2cc(-c3ccc(Cl)cc3)c(C#N)c(N)n2)C(c2ccccc2)NC(=S)N1` (stereo not given), the growth was 2.54% (active).

With `COc1ccc(-c2cc(-c3cc(C(=O)c4ccccc4)n4ccc(C)cc34)nc(N)c2C#N)cc1`, the growth was 86.7%.

In the case of `COc1cc2c3c(n(CCCNCCO)c(=O)c2cc1OC)-c1nc2c(cc1C3=O)OCO2`, the growth is 1.88% (active).

For `COc1ccc(/C=C/C(=O)c2ccc(N3CCN(C)CC3)cc2)c(C(F)(F)F)c1`, the growth is 7.12% (active).

Regarding `Cn1cc(/C=N/Nc2cccc(Cl)n2)c2ccccc21`, the growth is 27.6%.

As to `COc1ccc(C(=O)CSc2nnc(-c3c[nH]c4ccccc34)n2-c2ccccc2)cc1`, the growth is 79.7%.

As for `N#Cc1c(NC(=O)c2ccc(C(F)(F)F)c(Cl)c2)sc2c1CCC(=O)C2`, the growth was -11.8% (active).

`COc1cc(/C=C/C(=O)c2ccc(NC(=O)CSc3nnc(-c4c[nH]c5ccccc45)n3-c3ccccc3)cc2)cc(OC)c1OC`: the growth is 35.3%.

In the case of `O=C(Nc1cccc([N+](=O)[O-])c1)Nc1cccc([N+](=O)[O-])c1`, the growth was 88.7%.

For `COc1cc(NC(=O)CSc2nnc(-c3ccc4nc(-c5ccc(Cl)cc5)[nH]c4c3)o2)cc(OC)c1OC`, the growth was 48%.

Consider `O=S(=O)(Nc1ncccn1)c1ccc(-n2c(-c3ccc(Br)cc3)nc(-c3ccccc3)c2-c2ccccc2)cc1`, for which the growth is 45.2%.

Regarding `CCN1CCN(Cc2ccc(C(=O)Nc3cccc(-c4cn(-c5ccc6oc(=O)ccc6c5)nn4)c3)cc2C(F)(F)F)CC1`, the growth was -51.6% (active).

As to `Cc1cc(=O)oc2cc(OCCCCOc3ccc(/C=C/C(=O)Nc4ccc(F)c(Cl)c4)cc3)ccc12`, the growth was 89%.

Regarding `Cc1cc(C)nc(/N=C(\N)Nc2ccc(S(=O)(=O)Nc3nc(C)cc(C)n3)cc2)n1`, the growth was 99.8%.

As to `Cc1cccc(-c2nc(Nc3ccccc3C(=O)O)c3ccccc3n2)c1`, the growth is 23%.

Regarding `C=C1CCC2C3(C)COC(c4cccc(F)c4)OC3CCC2(C)C1CC(O)C1=CCOC1=O` (stereo not given), the growth was 40.4%.

For `CC1CC(c2ccc(N(C)C)cc2)=NN1c1nc(O)c(C2=c3cc(Br)ccc3=NC2=O)s1` (stereo not given), the growth was 67.6%.

Turning to `C/C(=N\NC(N)=S)c1ccc(Nc2nc(SC(C)C)nc(-c3ccccc3)c2C#N)cc1`, the growth was 79.9%.

Turning to `O=c1c2ccccc2nc(COc2ccccc2)n1/N=C/c1ccc(N2CCCC2)cc1`, the growth was 73.9%.

Consider `CN1CCN(Cc2ccc(NC(=O)c3cncc(C#Cc4cnc5ccc(N[C@H]6CCOC6)nn45)c3)cc2C(F)(F)F)CC1`, for which the growth was -21.7% (active).

For the compound `Cn1cc(-c2cc(N)n3nc(-c4c[nH]c5ccc(Br)cc45)cc3n2)c2cc(Br)cnc21`, the growth is -15.6% (active).

Turning to `CC(=O)Nc1ccc(-n2cnc3cc(-c4ccc(NS(C)(=O)=O)cc4)ccc32)cc1`, the growth was 21.8%.

On to `COc1ccccc1C(=O)NNC(=O)CSc1nc2c(c(=O)[nH]1)CCCC2`, for which the growth is 96.4%.

For `O=c1[nH]c2ccccc2cc1CSc1ccc(Nc2nccc(-c3ccc(C(F)(F)F)cc3)n2)cc1`, the growth is 64.7%.

`COc1cnc2c(c1)C(=O)c1c-2n(CCCNCCO)c(=O)c2cc(OC)c(OC)cc12`: the growth was 5.85% (active).

Turning to `C/C(=N\N=C\c1ccc(Cl)c([N+](=O)[O-])c1)c1ccc2c(c1)Nc1ccccc1S2`, the growth was 44.1%.
